Measured values as given in PubChem BioAssay (NCATS).
Values joined by “and” are separate entries in the source; they are usually repeats but may differ in a detail not shown here. Identical values can stand only once. Results filed as inconclusive are left out. Entries that show only a call come without a potency. Where a structure was tested more than once in an assay, its records may differ in their call. Active and inactive are the calls of the source. Calls come from the whole dose curve; as a rule, active = well fitted curve in the direction sought with a large enough effect; inconclusive = small, poorly fitted or top-dose-only effect, or another doubt; inactive = no such curve, though single readings can be large; an effect the other way counts as inactive or inconclusive.

What was measured:
[1] = target: Cytochrome P450 3A7 (Homo sapiens) (UniProt P24462); experiment: Cytochrome P450 family 3 subfamily A member 7 (CYP3A7) small molecule antagonists: luciferase biochemical qHTS assay (AID 1963596); note: nearly all actives have a fitted effect of over 40% in size
Sequence of Cytochrome P450 3A7 (Homo sapiens) (P24462 whole entry, looked up): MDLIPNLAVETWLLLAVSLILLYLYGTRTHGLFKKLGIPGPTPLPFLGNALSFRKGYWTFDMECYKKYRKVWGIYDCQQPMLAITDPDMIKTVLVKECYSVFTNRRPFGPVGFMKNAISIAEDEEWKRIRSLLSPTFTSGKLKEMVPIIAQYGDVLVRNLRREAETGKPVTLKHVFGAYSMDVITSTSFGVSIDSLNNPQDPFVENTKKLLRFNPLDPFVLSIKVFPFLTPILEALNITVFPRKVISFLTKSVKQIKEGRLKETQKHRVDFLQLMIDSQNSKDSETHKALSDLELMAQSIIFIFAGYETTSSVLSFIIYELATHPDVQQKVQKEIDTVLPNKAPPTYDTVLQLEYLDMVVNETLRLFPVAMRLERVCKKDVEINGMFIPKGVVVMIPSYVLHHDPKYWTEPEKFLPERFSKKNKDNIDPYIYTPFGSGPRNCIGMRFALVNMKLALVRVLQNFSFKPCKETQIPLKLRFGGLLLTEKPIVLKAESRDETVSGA
In short: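 Recombinant CYP3A7 P450-Glo luminescent assay: enzyme-proluciferin substrate mix preincubated with compound 10 min at room temperature, reaction started with NADPH regeneration system for 1 h. Luciferin detected by luminescence; ketoconazole as positive control.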

[2] = Viability qHTS for spleen associated tyrosine kinase inhibitor (SYKi) naive MV4-11 cells (AID 1963823); note: nearly all actives have a fitted effect of over 40% in size; note: potency is the fitted concentration of half-maximal effect
In short: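 Luminescence from CellTiter-Glo, developed 10 min at room temperature, gave viability of MV4-11 cells never exposed to SYK inhibitor. Cells (500/well) had been incubated with compounds for 72 hr under standard culture conditions.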

[3] = Viability qHTS for spleen associated tyrosine kinase inhibitor (SYKi) drug resistant MV4-11 cells (AID 1963824); note: nearly all actives have a fitted effect of over 35% in size; note: potency is the fitted concentration of half-maximal effect
In short: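 SYK inhibitor-resistant MV4-11 AML cells, 500 per well, added to predispensed compounds and incubated 72 hr at 37 C, 5% CO2. Viability measured by CellTiter-Glo luminescence after 10 min at room temperature.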

[4] = Quantitative highthroughput screen to assess conditional lethalithy of NOMO1 cells grown in RPMI1640 with untreated serum (RPMI+s) (AID 1963876); note: nearly all actives have a fitted effect of over 35% in size; note: potency is the fitted concentration of half-maximal effect
In short: (§1)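 Each medium arm—HPLM with 10% dialyzed FBS, or RPMI1640 with 5 mM glucose and 10% untreated or dialyzed FBS—was screened against an 11-point, 3-fold compound titration for 48 h at 37 °C, with CellTiter-Glo luminescence as endpoint.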

[5] = Quantitative highthroughput screen to assess conditional lethalithy of NOMO1 cells grown in Human Plasma-Like Medium with dialyzed fetal bovine serum (HPLM+ds) (AID 1963878); note: nearly all actives have a fitted effect of over 35% in size; note: potency is the fitted concentration of half-maximal effect
In short: as §1

[6] = Quantitative highthroughput screen to assess conditional lethalithy of P12 Ichikawa cells grown in RPMI1640 with dialyzed fetal bovine serum (RPMI+ds) (AID 1963880); details: Potency: P12-Ichikawa viability; note: nearly all actives have a fitted effect of over 35% in size; note: potency is the fitted concentration of half-maximal effect
In short: as §1

[7] = Quantitative highthroughput screen to assess conditional lethalithy of SEM cells grown in Human Plasma-Like Medium with dialyzed fetal bovine serum (HPLM+ds) (AID 1963882); note: nearly all actives have a fitted effect of over 35% in size; note: potency is the fitted concentration of half-maximal effect; for Viability: series mostly up to about 46 µM
In short: as §1

[8] = Quantitative highthroughput screen to assess conditional lethalithy of SEM cells grown in RPMI1640 with unreated serum (RPMI+s) (AID 1963883); note: nearly all actives have a fitted effect of over 35% in size; note: potency is the fitted concentration of half-maximal effect
In short: as §1

[9] = Cellular viability qHTS for adrenocortical cancer (ACC) cell line SW-13 (AID 1963989); details: SW-13 ACC cells viability, CellTiter-Glo, 48 h; activity (max response): stronger effect = lower value; note: nearly all actives have a fitted effect of over 65% in size; note: potency is the fitted concentration of half-maximal effect;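 for activity (max response): cells grown in serum-free medium with ITS supplement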
In short: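 Viability was read as CellTiter-Glo luminescence after 48 h compound treatment (up to 46 uM final) of SW-13 cells grown serum-free; titration curves were fit with a four-parameter logistic model to give IC50 and efficacy.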

[10] = Cellular viability qHTS for adrenocortical cancer (ACC) cell line NCI-H295R (AID 1963990); note: nearly all actives have a fitted effect of over 60% in size; note: potency is the fitted concentration of half-maximal effect
In short: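 CellTiter-Glo ATP luminescence, read 48 h after compound addition, measured viability of NCI-H295R adrenocortical cells grown serum-free with ITS. Final concentrations spanned up to 46 uM. Data normalized to DMSO and doxorubicin, fitted for IC50 and maximal response.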

[11] = Quantitative highthroughput screen to assess conditional lethalithy of NOMO1 cells grown in RPMI1640 with dialyzed fetal bovine serum (RPMI+ds) (AID 1963877); note: nearly all actives have a fitted effect of over 30% in size; note: potency is the fitted concentration of half-maximal effect; for Viability: series mostly up to about 46 µM
In short: as §1

[12] = Quantitative highthroughput screen to assess conditional lethalithy of P12 Ichikawa cells grown in Human Plasma-Like Medium with dialyzed fetal bovine serum (HPLM+ds) (AID 1963879); details: Potency: viability; note: nearly all actives have a fitted effect of over 35% in size; note: potency is the fitted concentration of half-maximal effect; for Viability: series mostly up to about 46 µM
In short: as §1

[13] = Quantitative highthroughput screen to assess conditional lethalithy of P12 Ichikawa cells grown in RPMI1640 with untreated serum (RPMI+s) (AID 1963881); details: Potency: viability; note: nearly all actives have a fitted effect of over 35% in size; note: potency is the fitted concentration of half-maximal effect; for Viability: series mostly up to about 46 µM
In short: as §1

[14] = Quantitative highthroughput screen to assess conditional lethalithy of SEM cells grown in RPMI1640 with dialyzed fetal bovine serum (RPMI+ds) (AID 1963884); note: nearly all actives have a fitted effect of over 35% in size; note: potency is the fitted concentration of half-maximal effect; for Viability: series mostly up to about 46 µM
In short: as §1

Fc1cc(-c2cccc3ncc(-c4cnn(C5CCNCC5)c4)nc23)cc(F)c1CN1CCOCC1
Potency [1]: inactive
Potency [2]: 259 nM (active) and 372 nM (active)
Potency [3]: 731 nM (active) and 833 nM (active)
Potency [4]: 8.33 µM (active)
Potency [5]: 3.32 µM (active)
Potency [6]: 16.6 µM (active)
Potency [7]: 4.69 µM (active)
Potency [8]: 2.64 µM (active)
Potency [9]: 25.1 µM (active)
Potency [10]: 6.31 µM (active)

Cc1ccc(C(=O)Nc2ccc(S(=O)(=O)O)c3cc(S(=O)(=O)O)cc(S(=O)(=O)O)c23)cc1NC(=O)c1cccc(NC(=O)Nc2cccc(C(=O)Nc3cc(C(=O)Nc4ccc(S(=O)(=O)O)c5cc(S(=O)(=O)O)cc(S(=O)(=O)O)c45)ccc3C)c2)c1
Potency [1]: inactive
Potency [2]: inactive
Potency [3]: inactive
Potency [4]: inactive
Potency [11]: 8.33 µM (active)
activity (max response) [9]: -19.9% (inactive) and 5.07% (inactive)

Cc1cnc(Nc2ccc(N3CCN(C)CC3)cc2)nc1Nc1cccc(S(=O)(=O)NC(C)(C)C)c1
Potency [1]: inactive
Potency [2]: 103 nM (active)
Potency [3]: 206 nM (active)
Potency [4]: 13.2 µM (active)
Potency [5]: 14.8 µM (active)
Potency [12]: 11.8 µM (active)
Potency [6]: 16.6 µM (active)
Potency [13]: 7.43 µM (active)
Potency [7]: 1.05 µM (active)
Potency [8]: 0.935 µM (active)
Potency [14]: 1.32 µM (active)
Potency [9]: 12.6 µM (active)
Potency [10]: 10 µM (active)

COc1ccc(-c2ccc3cc(C(=O)O)ccc3c2)cc1C12CC3CC(CC(C3)C1)C2
Potency [1]: inactive
Potency [2]: 211 nM (active)
Potency [3]: 1320 nM (active)
Potency [4]: inactive
Potency [5]: inactive
Potency [12]: inactive
Potency [6]: inactive
Potency [13]: inactive
Potency [8]: inactive
Potency [14]: inactive
activity (max response) [9]: -2.5% (inactive) and -9.37% (inactive)
Potency [10]: inactive

CCCn1c(=O)c2[nH]c(-c3cnn(Cc4cccc(C(F)(F)F)c4)c3)nc2n(CC)c1=O
Potency [1]: inactive
Potency [2]: inactive
Potency [3]: inactive
Potency [4]: 6.62 µM (active)
Potency [6]: 4.18 µM (active)
Potency [13]: 0.418 µM (active)
Potency [7]: inactive
Potency [8]: inactive
Potency [14]: inactive
activity (max response) [9]: 6% (inactive)
Potency [10]: inactive

CC1(C)[C@H](C(=O)O)N2C(=O)C[C@H]2S1(=O)=O
Potency [1]: inactive
Potency [2]: inactive
Potency [3]: inactive
Potency [4]: 8.33 µM (active)
Potency [12]: inactive
Potency [6]: inactive
Potency [13]: inactive
Potency [7]: inactive
Potency [8]: inactive
Potency [14]: inactive
activity (max response) [9]: 9.85% (inactive)
Potency [10]: inactive

O=c1[nH]cnc2[nH]ncc12
Potency [1]: inactive
Potency [2]: inactive
Potency [3]: inactive
Potency [4]: inactive
Potency [11]: inactive
Potency [6]: inactive
Potency [13]: inactive
Potency [8]: inactive
activity (max response) [9]: 1.44% (inactive) and -3.08% (inactive)
Potency [10]: inactive

Cc1nc2ccc(CN(C)c3ccc(C(=O)N[C@@H](CCC(=O)O)C(=O)O)s3)cc2c(=O)[nH]1
Potency [1]: inactive
Potency [2]: 6.6 nM (active)
Potency [3]: 7.4 nM (active)
Potency [4]: 0.418 µM (active)
Potency [8]: inactive
Potency [10]: inactive

COc1cc2c(Oc3ccc4[nH]c(C)cc4c3F)ncnc2cc1OCCCN1CCCC1
Potency [1]: inactive
Potency [2]: 13 µM (active) and 3.32 µM (active)
Potency [3]: 5.8 µM (active) and 2.63 µM (active)
Potency [7]: 9.35 µM (active)
Potency [8]: 4.18 µM (active)
Potency [14]: 5.26 µM (active)
Potency [9]: 25.1 µM (active)
Potency [10]: 22.4 µM (active)

Cc1ccc(S(=O)(=O)NC(=O)NN2CC3CCCC3C2)cc1 (stereo not given)
Potency [1]: inactive
Potency [2]: inactive
Potency [3]: inactive
Potency [6]: 2.96 µM (active)
Potency [13]: 4.18 µM (active)
Potency [7]: 5.9 µM (active)
Potency [8]: 4.18 µM (active)
Potency [14]: 2.96 µM (active)
activity (max response) [9]: 5.83% (inactive) and 9.36% (inactive)
Potency [10]: inactive

CN1C(C(=O)Nc2ccccn2)=C(O)c2sccc2S1(=O)=O
Potency [1]: inactive
Potency [2]: 750 nM (active) and inactive
Potency [3]: inactive
Potency [12]: inactive
Potency [6]: inactive
Potency [13]: inactive
Potency [7]: inactive
Potency [8]: inactive
Potency [14]: inactive
activity (max response) [9]: 0.0862% (inactive) and -19.6% (inactive)
Potency [10]: inactive

O=c1ccn([C@@H]2O[C@H](CO)[C@@H](O)[C@H]2O)c(=O)[nH]1
Potency [1]: inactive
Potency [2]: inactive
Potency [3]: inactive
activity (max response) [9]: -5.6% (inactive)

COc1c(O)cc2c(c1O)[C@@H]1O[C@H](CO)[C@@H](O)[C@H](O)[C@H]1OC2=O
Potency [1]: inactive
Potency [2]: inactive
Potency [3]: inactive
Potency [5]: 14.8 µM (active)
Potency [12]: 16.6 µM (active)
Potency [7]: 20.9 µM (active)
Potency [8]: 10.5 µM (active)
Potency [14]: 18.7 µM (active)

CC12CC3CC(C)(C1)CC(N)(C3)C2
Potency [1]: inactive
Potency [2]: inactive
Potency [3]: 3760 nM (active)
Potency [11]: 18.7 µM (active)
Potency [7]: inactive
Potency [8]: inactive
Potency [14]: inactive
activity (max response) [9]: -3.68% (inactive)
Potency [10]: inactive
